For 23 compounds, AC50 and outcome results are on record in PubChem BioAssay (EPA / NIEHS).

Records with an inconclusive call do not appear. Some compounds were tested as several samples or in several runs, with calls that do not always agree. The source made the active and inactive calls. The calls were made as follows: active = hit-call score of the fitted dose curve at least 0.9, where 1 is the maximum; inconclusive = response in the unintended direction; inactive = score below 0.9.

The subject of test [1] is chicken Androgen Receptor (AR), gene 422165. Kind of test: ATG_chAR_XSP1: Attagene TRANS-FACTORIAL Multi-Species (XSP1) HepG2 Assay for chicken Androgen Receptor (AR) (AID 2283768). In short, it runs like this: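 HepG2 cells transiently transfected with multiplexed GAL4-UAS reporter units expressing chimeric chicken AR-Gal4; 3 nM 6-alpha-fluorotestosterone for partial AR stimulation; 24 h after dosing, reporter mRNA by RT-PCR and capillary electrophoresis, gain-of-signal versus DMSO.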

Test [2] has as its target zebrafish Estrogen Receptor (ESR1), esr1 (gene 259252) (UniProt P57717). Kind of test: ATG_zfER1_XSP1: Attagene TRANS-FACTORIAL Multi-Species (XSP1) HepG2 Assay for zebrafish Estrogen Receptor (ESR1) (AID 2283772). In short, it runs like this:
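HepG2 cells transiently transfected with a GAL4-UAS reporter and chimeric zebrafish ER-Gal4, dosed 24 h with 3 nM 6-alpha-fluorotestosterone present. Reporter mRNA measured by RT-PCR and capillary electrophoresis; gain of signal versus DMSO.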

For test [3], the system named is zebrafish Estrogen Receptor (ESR2B), gene 317733. Kind of test: ATG_zfER2b_XSP1: Attagene TRANS-FACTORIAL Multi-Species (XSP1) HepG2 Assay for zebrafish Estrogen Receptor (ESR2B) (AID 2283773). The method, boiled down:
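HepG2 cells transiently transfected with GAL4-UAS reporter units for chimeric zebrafish ER2b-Gal4, with 3 nM 6-alpha-fluorotestosterone present; reporter mRNA measured 24 h after dosing by RT-PCR and capillary electrophoresis, gain versus DMSO.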

The test system of test [4] is frog Estrogen Receptor (ESR2), gene 100174814. Kind of test: ATG_frER2_XSP1: Attagene TRANS-FACTORIAL Multi-Species (XSP1) HepG2 Assay for frog Estrogen Receptor (ESR2) (AID 2283774). On the procedure: ATG_XSP1_multi-species_TRANS is a cell-based, multiplexed assay created by modifying the existing Attagene TRANS-FACTORIAL system to include a panel of nuclear receptors from some or all the following species: human (Homo sapiens), mouse (Mus musculus), frog (Xenopus laevis), zebrafish (Danio rerio), chicken (Gallus gallus), and turtle (Chrysemys picta). The ECOTOX-FACTORIAL format uses HepG2, a human liver cell line, with measurements taken at 24 hours after chemical dosing in a 24-well plate. Xsp1 included 3 nM 6-alpha-fluorotestosterone to partially stimulate the androgen receptor.ATG_frER2_XSP1 is one of 29 assay components measured or calculated from the ATG_XSP1_multi-species_TRANS assay. It is designed to make measurements of mRNA induction, a form of inducible reporter, as detected with fluorescence intensity signals by Reverse transcription polymerase chain reaction (RT-PCR) and Capillary electrophoresis technology.The assay endpoint ATG_frER2_XSP1 was analyzed in the positive analysis fitting direction relative to DMSO as the negative control and baseline of activity. Using a type of inducible reporter, measures of mRNA for gain-of-signal activity can be used to understand the reporter gene at the transcription factor-level as they relate to the gene ER. Furthermore, this assay endpoint can be referred to as a primary readout, because this assay has produced multiple assay endpoints where this one serves a reporter gene function. To generalize the intended target to other relatable targets, this assay endpoint is annotated to the nuclear receptor intended target family, where the subfamily is steroidal.
Human liver HepG2 cells are transiently transfected with multiple reporter transcription units (MRTUs) in 6-well plates using FuGene 6 reagent (Roche; 3 ml FuGene/1 mg DNA). The MRTU constructs are regulated by a cis-regulating element (promoter). […] A major difference between the CIS and TRANS system is that in CIS activities of endogenous TFs are measured, whereas the TRANS assay evaluates changes in activities of exogenous, chimeric NR-Gal4 proteins. […] At the end of 24 hour incubation, total RNA was isolated using TriZol reagent (Invitrogen). The isolated RNA is then reverse-transcribed using oligo(dT) primer and Mo-MLV reverse transcriptase (Invitrogen) with DNAse I (Ambion) treatment for 30 min. The one-tenth of the produced cDNA was amplified by PCR using Taq DNA polymerase (Invitrogen) and two reporter sequence-specific primers. The PCR products were fluorescently labeled by primer extension with 6-arboxyfluorescein (6-FAM) 5'-labeled reporter sequence-specific primer (2 min at 95 C, 20 s at 68 C and 10 min at 72 C) and these products were digested with 5U of HpaI (New England Biolabs) for 2h at 37 C. The fragments were purified using Qiaquick PCR columns (Qiagen), analyzed on an ABI 3130xL genetic analyzer (Applied Biosystems) with peak positions identified by using a set of X-rhodamine (ROX)-labeled MapMarker1000 molecular weight standards (BioVentures). The raw capillary electrophoresis data was processed using Attagraph software (Attagene).

A short description of test [5]: ACEA_AR_agonist_AUC_viability: ACEA Biosciences xCELLigence Real-Time Cell Analysis on Androgen Receptor Agonism for Viability (AID 2283775).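 As to AC50: viability read 80 hours after compound addition.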 The method, boiled down: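 Read-out is area under the impedance curve at 80 h post-dose in 22Rv1 cells, with DMSO as baseline and signal loss taken as reduced viability. Compounds ran in duplicate from 100 uM final.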
Test [6] is described as follows: ACEA_AR_antagonist_AUC_viability: ACEA Biosciences xCELLigence Real-Time Cell Analysis on Androgen Receptor Antagonism for Viability (AID 2283776).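 Also: area under impedance growth curve at 80 h after dosing as viability; hits lower the growth signal relative to DMSO meaning cytotoxicity.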 In short, it runs like this:
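22Rv1 human prostate cancer cells were seeded on electrode plates, monitored overnight, then exposed to eight 1:4 dilutions from 100 uM final. Impedance-based growth kinetics at 80 h gave an AUC viability endpoint normalized to DMSO.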

Test [7] addresses Luciferin 4-monooxygenase (Photinus pyralis) (UniProt P08659). Kind of test: CCTE_Simmons_QuantiLum_inhib_2: CCTE's Firefly Luciferase Inhibition Assay, Simmons Lab (AID 2283767).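 As to AC50: potency for inhibitors that lower luciferase luminescence relative to DMSO.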 The method, boiled down:
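Recombinant firefly luciferase (5 ng/well, 200 mM potassium phosphate with 1 mg/ml BSA) was exposed to 8 concentrations from 5 nM to 87.5 uM (final, 0.5% DMSO) for 30 min at 37C in the dark. Loss of luminescence versus DMSO was read after injecting D-luciferin/ATP-analogue reagent.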

Sequence of Luciferin 4-monooxygenase (Photinus pyralis) (P08659 whole entry, looked up): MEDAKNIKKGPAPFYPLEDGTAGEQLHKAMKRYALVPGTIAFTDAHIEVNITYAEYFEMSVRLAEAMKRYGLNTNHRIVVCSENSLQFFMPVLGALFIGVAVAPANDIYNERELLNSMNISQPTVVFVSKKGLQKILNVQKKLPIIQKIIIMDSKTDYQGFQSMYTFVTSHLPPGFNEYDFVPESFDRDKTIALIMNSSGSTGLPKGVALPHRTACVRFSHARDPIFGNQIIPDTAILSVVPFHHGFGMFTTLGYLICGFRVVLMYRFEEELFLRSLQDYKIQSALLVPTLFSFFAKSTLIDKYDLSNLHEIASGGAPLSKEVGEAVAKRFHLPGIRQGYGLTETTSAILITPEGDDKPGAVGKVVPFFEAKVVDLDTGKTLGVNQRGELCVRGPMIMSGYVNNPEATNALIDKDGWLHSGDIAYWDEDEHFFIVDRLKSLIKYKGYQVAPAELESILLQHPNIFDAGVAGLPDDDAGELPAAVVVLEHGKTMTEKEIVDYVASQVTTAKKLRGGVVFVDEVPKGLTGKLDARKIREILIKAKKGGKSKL
Sequence of zebrafish Estrogen Receptor (ESR1), esr1 (gene 259252) (P57717 whole entry, looked up, the tested form may be a part): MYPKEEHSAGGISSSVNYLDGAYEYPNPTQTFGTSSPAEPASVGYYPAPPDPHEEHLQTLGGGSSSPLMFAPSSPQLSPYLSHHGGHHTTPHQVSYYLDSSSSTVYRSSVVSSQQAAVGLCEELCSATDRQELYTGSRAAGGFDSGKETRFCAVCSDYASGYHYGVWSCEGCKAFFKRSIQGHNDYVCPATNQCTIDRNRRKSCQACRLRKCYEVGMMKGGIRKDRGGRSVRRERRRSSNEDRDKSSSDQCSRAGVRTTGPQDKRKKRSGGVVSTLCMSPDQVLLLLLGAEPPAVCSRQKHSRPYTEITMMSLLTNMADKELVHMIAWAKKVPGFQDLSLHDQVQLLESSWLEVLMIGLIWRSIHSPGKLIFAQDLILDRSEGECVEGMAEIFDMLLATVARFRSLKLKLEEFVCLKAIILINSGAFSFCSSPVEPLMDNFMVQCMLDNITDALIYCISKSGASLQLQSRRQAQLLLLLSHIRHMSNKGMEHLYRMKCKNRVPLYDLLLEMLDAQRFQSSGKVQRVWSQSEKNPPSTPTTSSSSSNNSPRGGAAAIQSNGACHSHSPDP

For the compound `CCCN(CCC)c1c([N+](=O)[O-])cc(C(F)(F)F)cc1[N+](=O)[O-]`, the AC50 was 47.9 µM (active) in test [1]; 44.3 µM (active) in test [3]; 33.1 µM (active) in test [4]; 80.7 µM (active) in test [5]; 50 µM (active) in test [6]. The compound was classed as inactive in test [2].

For the compound `CN1CSC(=S)N(C)C1`, the AC50 in test [7] was 40.5 µM (active); in test [5], 50 µM (active); in test [6] it was 31.5 µM (active).

As for `CCOC1Oc2ccc(OS(C)(=O)=O)cc2C1(C)C` (stereo not drawn), the results for the AC50 in test [5] and in test [6] were 25.7 µM (active) and 25.6 µM (active), respectively.

Take `CNC(=O)Oc1cccc(N=CN(C)C)c1`: the outcome in test [7], in test [5] and in test [6] was inactive.

As to `O=C1c2ccccc2C(=O)N1SC(Cl)(Cl)Cl`, the result in test [7] was inactive. For the same compound, the figures for the AC50 in test [5] and in test [6] were 8.53 µM (active) and 19.2 µM (active), respectively.

For `N#CN`, the compound was called inactive in test [7], in test [5] and in test [6].

With `CNC(=O)CSP(=S)(OC)OC`, the AC50 in test [7] was 34.2 µM (active). Further, in test [6], the call was inactive.

Turning to `O=C(Nc1ccccc1)Nc1cnns1`, the compound was called inactive in test [7]. The values for the AC50 in test [5] and in test [6] were 28.6 µM (active) and 50 µM (active), respectively.

On to `COc1nn(CSP(=S)(OC)OC)c(=O)s1`, for which the outcome in test [7] was inactive. Moreover, the AC50 in test [5] is 78.7 µM (active); in test [6] it was 92.6 µM (active).

On to `CCOCN(C(=O)CCl)c1c(C)cccc1CC`, for which the AC50 in test [3] is 29.5 µM (active); in test [4], 77.1 µM (active); in test [5], 50 µM (active); in test [6], 40.9 µM (active).

As to `CC1(c2ccc(Oc3ccccc3)cc2)OC(=O)N(Nc2ccccc2)C1=O` (stereo not drawn), the compound was called inactive in test [7]. In addition, the AC50 in test [5] was 1.01 µM (active); in test [6] it was 0.883 µM (active).

In the case of `OCCOc1ccccc1`, the result in test [6] was inactive.

With `O=C(O)C(F)(F)C(F)(F)C(F)(F)C(F)(F)C(F)(F)C(F)(F)C(F)(F)F`, the compound was classed as inactive in test [5] and in test [6]. In addition, the AC50 in test [6] is 37.7 µM (active).

Turning to `O=C(O)COc1ccc(Cl)cc1Cl`, the outcome in test [5] and in test [6] was inactive.

On to `CC(C)OC(=O)Nc1cccc(Cl)c1`, for which the AC50 was 86.1 µM (active) in test [5] and 50 µM (active) in test [6].

Take `CC(C)(C)C(O)C(Oc1ccc(Cl)cc1)n1cncn1` (stereo not drawn): in test [5], the outcome was inactive. For the same compound, in test [6], the AC50 was 39.9 µM (active).

As for `CNC(=O)Oc1ccccc1OC(C)C`, the call in test [6] was inactive.

For `CCc1ccc(C(=O)NN(C(=O)c2cc(C)cc(C)c2)C(C)(C)C)cc1`, the AC50 in test [5] and in test [6] was 50 µM (active) throughout.

With `O=C(O)CCCOc1ccc(Cl)cc1Cl`, the call in test [5] and in test [6] was inactive.

As for `C[C@H]1[C@H](c2ccc(Cl)cc2)SC(=O)N1C(=O)NC1CCCCC1`, the AC50 in test [5] is 73 µM (active); in test [6] it was 12.4 µM (active).

As for `CCN(CC)C(=O)SCc1ccc(Cl)cc1`, the AC50 in test [5] was 62.2 µM (active); in test [6] it was 65.8 µM (active).

For the compound `CC(C)N(C(=O)COc1nnc(C(F)(F)F)s1)c1ccc(F)cc1`, the AC50 in test [5] was 21.4 µM (active); in test [6] it was 50 µM (active).

On to `O=C(NC(=O)c1c(F)cccc1F)Nc1ccc(OC(F)(F)C(F)OC(F)(F)F)c(Cl)c1` (stereo not drawn), for which the result in test [5] and in test [6] was inactive.
